Of roughly 7,900 targets only a part is listed; those with a hit were picked by preference. About 0.6% of all pairs of compound and target were hits.

UniProt Q96EV8, sequence (Q96EV8 whole entry, looked up): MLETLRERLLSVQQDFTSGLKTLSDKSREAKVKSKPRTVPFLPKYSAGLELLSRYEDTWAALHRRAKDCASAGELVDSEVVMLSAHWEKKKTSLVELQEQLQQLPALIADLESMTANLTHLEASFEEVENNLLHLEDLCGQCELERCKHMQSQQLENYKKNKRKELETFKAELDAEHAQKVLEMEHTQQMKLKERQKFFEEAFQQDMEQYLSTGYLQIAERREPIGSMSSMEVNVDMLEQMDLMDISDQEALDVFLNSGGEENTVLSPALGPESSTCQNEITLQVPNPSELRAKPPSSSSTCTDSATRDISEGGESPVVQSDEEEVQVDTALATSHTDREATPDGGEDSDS
UniProt Q8WV16, sequence (Q8WV16 whole entry, looked up): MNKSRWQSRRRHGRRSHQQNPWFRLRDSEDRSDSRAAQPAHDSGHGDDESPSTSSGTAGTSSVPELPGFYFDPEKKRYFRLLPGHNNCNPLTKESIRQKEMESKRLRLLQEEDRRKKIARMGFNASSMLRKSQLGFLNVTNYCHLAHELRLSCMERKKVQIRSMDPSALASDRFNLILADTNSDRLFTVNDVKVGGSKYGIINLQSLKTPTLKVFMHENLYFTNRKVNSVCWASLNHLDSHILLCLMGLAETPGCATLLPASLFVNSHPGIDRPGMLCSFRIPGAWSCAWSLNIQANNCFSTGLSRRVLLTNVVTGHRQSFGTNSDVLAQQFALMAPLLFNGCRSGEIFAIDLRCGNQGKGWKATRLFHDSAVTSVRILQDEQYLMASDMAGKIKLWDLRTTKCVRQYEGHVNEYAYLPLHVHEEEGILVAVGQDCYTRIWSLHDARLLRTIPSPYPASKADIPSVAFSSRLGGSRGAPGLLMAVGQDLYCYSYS
UniProt Q9H4H8, sequence (Q9H4H8 whole entry, looked up): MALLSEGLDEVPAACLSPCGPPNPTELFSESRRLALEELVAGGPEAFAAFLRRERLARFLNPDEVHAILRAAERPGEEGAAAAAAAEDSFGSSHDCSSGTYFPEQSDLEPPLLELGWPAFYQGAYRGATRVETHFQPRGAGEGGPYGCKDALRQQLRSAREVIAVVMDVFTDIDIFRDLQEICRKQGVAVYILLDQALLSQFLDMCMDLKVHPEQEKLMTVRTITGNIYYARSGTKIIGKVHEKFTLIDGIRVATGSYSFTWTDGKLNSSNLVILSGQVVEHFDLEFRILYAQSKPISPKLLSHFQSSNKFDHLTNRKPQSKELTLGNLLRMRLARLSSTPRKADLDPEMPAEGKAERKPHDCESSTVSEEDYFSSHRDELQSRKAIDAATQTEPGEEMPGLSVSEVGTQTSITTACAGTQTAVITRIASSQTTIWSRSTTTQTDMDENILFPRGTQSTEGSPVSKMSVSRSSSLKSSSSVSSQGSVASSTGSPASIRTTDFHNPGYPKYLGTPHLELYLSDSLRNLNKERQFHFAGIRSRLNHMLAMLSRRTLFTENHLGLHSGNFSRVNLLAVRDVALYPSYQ
UniProt O94905, sequence (O94905 whole entry, looked up): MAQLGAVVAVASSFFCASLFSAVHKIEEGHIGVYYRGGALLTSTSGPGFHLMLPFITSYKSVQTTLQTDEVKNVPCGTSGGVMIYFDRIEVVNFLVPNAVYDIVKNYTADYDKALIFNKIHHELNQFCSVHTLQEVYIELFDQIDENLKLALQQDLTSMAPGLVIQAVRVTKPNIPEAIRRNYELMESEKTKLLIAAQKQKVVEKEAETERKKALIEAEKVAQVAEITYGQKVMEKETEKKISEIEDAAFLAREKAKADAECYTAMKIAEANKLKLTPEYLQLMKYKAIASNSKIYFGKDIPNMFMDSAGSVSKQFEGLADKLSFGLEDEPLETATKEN
UniProt Q96G46, sequence (Q96G46 whole entry, looked up): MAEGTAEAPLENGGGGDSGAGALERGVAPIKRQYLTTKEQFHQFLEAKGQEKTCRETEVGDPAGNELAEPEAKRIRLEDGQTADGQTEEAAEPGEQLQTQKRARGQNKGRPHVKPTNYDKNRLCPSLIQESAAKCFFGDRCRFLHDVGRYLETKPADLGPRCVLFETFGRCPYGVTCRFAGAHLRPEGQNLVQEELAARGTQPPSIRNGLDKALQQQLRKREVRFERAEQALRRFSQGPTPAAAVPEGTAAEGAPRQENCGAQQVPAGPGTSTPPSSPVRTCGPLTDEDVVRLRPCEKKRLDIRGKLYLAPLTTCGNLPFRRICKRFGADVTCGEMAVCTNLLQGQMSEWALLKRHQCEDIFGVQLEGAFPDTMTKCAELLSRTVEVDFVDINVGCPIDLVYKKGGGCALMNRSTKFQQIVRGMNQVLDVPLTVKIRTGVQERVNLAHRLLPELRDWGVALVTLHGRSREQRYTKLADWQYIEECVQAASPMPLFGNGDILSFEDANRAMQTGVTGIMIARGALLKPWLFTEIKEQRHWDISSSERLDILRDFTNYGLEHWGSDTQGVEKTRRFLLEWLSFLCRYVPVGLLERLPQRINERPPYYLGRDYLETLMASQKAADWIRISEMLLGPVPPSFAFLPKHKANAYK
UniProt Q9UER7, sequence (Q9UER7 whole entry, looked up): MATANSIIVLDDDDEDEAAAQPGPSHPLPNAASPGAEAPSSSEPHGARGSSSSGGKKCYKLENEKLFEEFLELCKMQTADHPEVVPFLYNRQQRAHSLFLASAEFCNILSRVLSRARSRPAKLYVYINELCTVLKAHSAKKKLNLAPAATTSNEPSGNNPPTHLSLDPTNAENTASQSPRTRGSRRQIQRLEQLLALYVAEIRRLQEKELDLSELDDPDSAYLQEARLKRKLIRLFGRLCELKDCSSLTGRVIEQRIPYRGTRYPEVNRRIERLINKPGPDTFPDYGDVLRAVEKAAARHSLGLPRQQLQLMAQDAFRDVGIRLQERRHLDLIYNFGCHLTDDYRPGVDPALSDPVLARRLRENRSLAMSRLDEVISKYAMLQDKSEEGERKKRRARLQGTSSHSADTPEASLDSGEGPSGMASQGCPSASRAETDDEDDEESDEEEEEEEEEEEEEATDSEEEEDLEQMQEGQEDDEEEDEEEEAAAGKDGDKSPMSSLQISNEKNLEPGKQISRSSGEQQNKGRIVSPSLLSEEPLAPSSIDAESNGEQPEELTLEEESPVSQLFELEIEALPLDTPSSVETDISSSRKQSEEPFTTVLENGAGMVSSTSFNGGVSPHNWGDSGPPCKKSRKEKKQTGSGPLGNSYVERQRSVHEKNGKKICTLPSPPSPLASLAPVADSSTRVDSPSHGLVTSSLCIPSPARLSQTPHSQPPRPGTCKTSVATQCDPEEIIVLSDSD
UniProt Q6V1X1, sequence (Q6V1X1 whole entry, looked up): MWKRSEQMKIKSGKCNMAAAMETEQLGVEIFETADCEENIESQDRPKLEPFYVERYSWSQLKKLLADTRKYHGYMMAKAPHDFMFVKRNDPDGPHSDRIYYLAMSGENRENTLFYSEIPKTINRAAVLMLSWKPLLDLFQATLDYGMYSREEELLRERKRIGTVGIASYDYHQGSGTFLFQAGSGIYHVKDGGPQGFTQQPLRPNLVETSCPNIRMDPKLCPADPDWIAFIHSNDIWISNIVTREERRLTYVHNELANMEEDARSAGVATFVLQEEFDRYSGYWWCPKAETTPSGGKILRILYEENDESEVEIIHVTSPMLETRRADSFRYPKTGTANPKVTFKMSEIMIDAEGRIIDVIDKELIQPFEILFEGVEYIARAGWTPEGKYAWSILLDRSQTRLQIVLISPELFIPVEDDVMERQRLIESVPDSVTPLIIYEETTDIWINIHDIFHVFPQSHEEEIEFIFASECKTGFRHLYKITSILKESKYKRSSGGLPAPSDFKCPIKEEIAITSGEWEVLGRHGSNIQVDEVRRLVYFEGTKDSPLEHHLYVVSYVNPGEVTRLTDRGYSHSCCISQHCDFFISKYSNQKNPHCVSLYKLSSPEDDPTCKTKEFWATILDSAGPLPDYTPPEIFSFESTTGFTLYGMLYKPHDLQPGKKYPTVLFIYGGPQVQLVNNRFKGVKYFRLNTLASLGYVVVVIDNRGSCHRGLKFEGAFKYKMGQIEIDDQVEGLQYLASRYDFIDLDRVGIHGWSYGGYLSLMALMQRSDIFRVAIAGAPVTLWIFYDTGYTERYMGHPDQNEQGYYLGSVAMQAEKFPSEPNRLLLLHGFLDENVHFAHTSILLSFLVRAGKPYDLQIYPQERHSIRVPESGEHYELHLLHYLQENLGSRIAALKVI
UniProt Q14320, sequence (Q14320 whole entry, looked up): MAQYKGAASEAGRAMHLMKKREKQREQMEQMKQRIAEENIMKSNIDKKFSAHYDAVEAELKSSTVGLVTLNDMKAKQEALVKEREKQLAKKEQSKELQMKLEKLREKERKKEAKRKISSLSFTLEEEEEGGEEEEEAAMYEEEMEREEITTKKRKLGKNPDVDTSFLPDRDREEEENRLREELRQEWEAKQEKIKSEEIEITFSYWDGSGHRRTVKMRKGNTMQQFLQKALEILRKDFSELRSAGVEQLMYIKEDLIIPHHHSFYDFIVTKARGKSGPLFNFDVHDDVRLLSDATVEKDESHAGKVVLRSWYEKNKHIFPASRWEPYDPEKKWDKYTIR
UniProt Q9UBR2, sequence (Q9UBR2 whole entry, looked up): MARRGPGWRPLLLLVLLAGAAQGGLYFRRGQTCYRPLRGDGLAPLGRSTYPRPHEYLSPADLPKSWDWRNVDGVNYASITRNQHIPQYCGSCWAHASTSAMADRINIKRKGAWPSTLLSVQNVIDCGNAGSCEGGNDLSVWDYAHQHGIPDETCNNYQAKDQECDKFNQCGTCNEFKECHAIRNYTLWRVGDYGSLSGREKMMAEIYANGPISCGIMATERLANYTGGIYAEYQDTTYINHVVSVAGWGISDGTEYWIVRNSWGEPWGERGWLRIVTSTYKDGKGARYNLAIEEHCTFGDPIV
UniProt Q6P3W2, sequence (Q6P3W2 whole entry, looked up): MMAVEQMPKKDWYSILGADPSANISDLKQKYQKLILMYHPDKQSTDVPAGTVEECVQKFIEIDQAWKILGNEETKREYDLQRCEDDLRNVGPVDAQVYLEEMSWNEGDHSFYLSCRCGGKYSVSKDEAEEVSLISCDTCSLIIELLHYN
UniProt Q15369, sequence (Q15369 whole entry, looked up): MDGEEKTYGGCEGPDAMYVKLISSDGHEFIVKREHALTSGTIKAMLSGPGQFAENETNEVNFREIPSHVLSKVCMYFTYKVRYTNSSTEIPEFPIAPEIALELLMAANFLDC

Compound in this test: c1cn2cc(-c3ccc4cn[nH]c4c3)nc(Nc3ccc(N4CCOCC4)cc3)c2n1 [entospletinib]
Kind of test: log2 fold change, soluble protein after heating vs DMSO (PISA); higher = thermal stabilisation; K562 cells, 10 uM, 30 min; active = over 0.2 and 3.5 SD of the protein, either way, in both replicates (recomputed). Summed up: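 K562 cells at 2×10^6 cells/mL were given 10 μM compound for 30 min. Aliquots then went through 3 min of heating across 48°C-58°C, were pooled, and were extracted in PBS with 0.5% NP-40 at 4°C, and the supernatant after 21,000xg for 90 min was quantified by TMTpro 16plex LC-MS/MS with channel sums equalised. Thermal stability relative to control samples, from duplicates, is given as log2 fold change.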
As for EXOC6 (UniProt Q8TAG9), the log2 fold change was 0.014 (inactive).

Turning to DTNBP1 (UniProt Q96EV8), the log2 fold change was 0.004 (inactive).

Take DDOST (UniProt P39656): the log2 fold change was -0.014 (inactive).

Take ELOC (UniProt Q15369): the log2 fold change is 0.028 (inactive).

Consider EEF1A1 (UniProt P68104), for which the log2 fold change is 0.046 (inactive).

On to CTU1 (UniProt Q7Z7A3), for which the log2 fold change is 0.006 (inactive).

Consider DIAPH1 (UniProt O60610), for which the log2 fold change was 0.1 (inactive).

As to CTSC (UniProt P53634), the log2 fold change is -0.047 (inactive).

Regarding CTSZ (UniProt Q9UBR2), the log2 fold change was 0.13 (inactive).

Turning to FAM50A (UniProt Q14320), the log2 fold change is -0.006 (inactive).

Take EIF4E isoform 2 (UniProt P06730): the log2 fold change was 0.062 (inactive).

Take DHX36 (UniProt Q9H2U1): the log2 fold change is 0.016 (inactive).

On to DAXX (UniProt Q9UER7), for which the log2 fold change was -0.025 (inactive).

For DNTTIP2 (UniProt Q5QJE6), the log2 fold change was 0.108 (inactive).

On to FAM83D (UniProt Q9H4H8), for which the log2 fold change was 0.028 (inactive).

On to EEF1AKNMT (UniProt Q8N6R0), for which the log2 fold change was 0.059 (inactive).

As for CTSA (UniProt P10619), the log2 fold change is 0.041 (inactive).

Consider DNAJC24 (UniProt Q6P3W2), for which the log2 fold change was 0.186 (inactive).

For DUS3L (UniProt Q96G46), the log2 fold change was -0.086 (inactive).

For the target CYFIP1 (UniProt Q7L576), the log2 fold change was -0.018 (inactive).

Regarding ERLIN1 (UniProt O75477), the log2 fold change was -0.049 (inactive).

FAM117A (UniProt Q9C073): the log2 fold change was 0.067 (inactive).

For DCAF4 (UniProt Q8WV16), the log2 fold change is -0.146 (inactive).

Regarding ERLIN2 (UniProt O94905), the log2 fold change was -0.062 (inactive).

In the case of EDC4 (UniProt Q6P2E9), the log2 fold change was 0.044 (inactive).

Consider DNAH11 (UniProt Q96DT5), for which the log2 fold change is 0.115 (inactive).

Take CTSS (UniProt P25774): the log2 fold change was 0.07 (inactive).

DPP8 (UniProt Q6V1X1): the log2 fold change is -0.377 (active).

Take DNM2 (UniProt P50570): the log2 fold change was -0.017 (inactive).

Regarding ELOVL1 (UniProt Q9BW60), the log2 fold change is -0.007 (inactive).

For DBNL isoform 3 (UniProt Q9UJU6), the log2 fold change was -0.087 (inactive).

As for EEF1D isoform 2 (UniProt P29692), the log2 fold change is 0.031 (inactive).

As for EHD2 (UniProt Q9NZN4), the log2 fold change is -0.038 (inactive).

For CYB561A3 isoform 2 (UniProt Q8NBI2), the log2 fold change was 0.315 (inactive).

These data come from the supplement of paper PMC10849652.
